A selection: hits, their analogues and other compounds. The true share with any hit is near 11%.
HP1b binding inh: HP1-beta chromodomain-methylated histone interaction inhibition; hit rate 0.56% among 390,000; Potency, µM (highest dose often 114 µM), usual class: inhibitors; AlphaScreen HP1-beta / biotin-H3K9me3 peptide binding; P83916; also: nearly all actives have a fitted effect of over 70% in size
Target sequence (P83916 whole entry, looked up): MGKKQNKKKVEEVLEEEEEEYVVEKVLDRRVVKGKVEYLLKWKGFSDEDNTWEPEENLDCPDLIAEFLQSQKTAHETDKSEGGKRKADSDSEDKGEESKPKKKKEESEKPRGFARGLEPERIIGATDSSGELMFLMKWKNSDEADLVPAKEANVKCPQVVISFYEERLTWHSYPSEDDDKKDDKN
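HP1-beta protein (50 nM final) preincubated 30 min at room temperature with biotinylated H3(1-18)K9me3 peptide (50 nM) in PBS pH 7.4, 0.01% Tween-20, then compound added for 30 min. AlphaScreen streptavidin donor/nickel chelate acceptor beads (10 ug/mL final), 30 min dark, luminescence read.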
JMJD2A Tudor: blocks the human JMJD2A Tudor domain | O75164 | AlphaScreen JMJD2A-Tudor / H3K4me3 peptide binding | Potency, µM (top dose mostly 114 µM), hits mostly inhibitors | hit rate 4.4% among 390,000 | AID 504339; also: nearly all actives have a fitted effect of over 50% in size
VDR inhibitor: blocks the human vitamin D receptor. Potency, µM, actives largely listed as inhibitors. VDR-SRC2-3 peptide fluorescence polarization, 2 h. AID 504847. P11473. hit rate 0.93% among 400,000
Target sequence (P11473 whole entry, looked up): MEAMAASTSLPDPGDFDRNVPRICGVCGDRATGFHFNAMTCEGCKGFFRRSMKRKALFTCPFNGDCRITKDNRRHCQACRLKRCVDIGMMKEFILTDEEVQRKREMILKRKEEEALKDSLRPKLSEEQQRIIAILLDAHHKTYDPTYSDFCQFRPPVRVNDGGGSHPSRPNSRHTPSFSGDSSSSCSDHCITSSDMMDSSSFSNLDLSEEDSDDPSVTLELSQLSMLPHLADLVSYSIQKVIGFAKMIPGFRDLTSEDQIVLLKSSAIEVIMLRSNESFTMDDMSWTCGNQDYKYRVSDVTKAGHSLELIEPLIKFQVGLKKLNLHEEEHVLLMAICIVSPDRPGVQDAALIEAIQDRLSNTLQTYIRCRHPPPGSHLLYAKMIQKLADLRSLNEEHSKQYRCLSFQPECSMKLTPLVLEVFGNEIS
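Reagent solutions, kept cold and dark, are dispensed first; compounds are then pinned in at 23 nl, plates briefly spun, and incubated 2 h at ambient temperature. Inhibition of VDR–SRC2-3 peptide binding is read by fluorescence polarization.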
PLK1 PBD inh: blocks phosphopeptide binding to human PLK1 polo-box domain; P53350; Plk1 PBD binding of FITC phosphopeptide, fluorescence polarization; Potency, µM, hits mostly inhibitors; hit rate 2.8% among 360,000; also: series mostly up to about 57 µM; nearly all actives have a fitted effect of over 65% in size
BAZ2B inh: BAZ2B (human) inhibition. AlphaScreen BAZ2B-H3K14Ac peptide displacement. Potency, µM (titrated, usually from 114 µM), hits mostly inhibitors. hit rate 4.4% among 360,000. AID 504333; also: nearly all actives have a fitted effect of over 60% in size
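Multi-concentration screen (max 110 uM) measuring displacement of acetylated histone H3 peptide from BAZ2B by AlphaScreen, using 50 nM protein, 50 nM peptide and 10 ug/mL streptavidin donor plus Ni-chelate acceptor beads.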
G9a block: G9a (human) methyltransferase inhibition. AID 504332. G9a H3K9 monomethylation, AlphaScreen, 2 h. Q96KQ7. hit rate 8.8% among 350,000. Potency, µM (series often up to 102 µM), most hits filed as inhibitors; also: nearly all actives have a fitted effect of over 75% in size
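Quantitative HTS format: methyltransferase activity on a biotin-tagged H3K9 peptide is measured by AlphaScreen, using a rabbit anti-monomethyl-H3K9 antibody with streptavidin donor and anti-IgG acceptor beads. Final levels are 20 nM enzyme, 500 nM peptide, 20 uM SAM; 2 h RT.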
Each line names hits and unclear results; the compound was inactive in the other large screens; ! = a repeat was not active. Calls follow the shape of the dose curve; as a rule, active = well fitted curve in the direction sought with a large enough effect; inconclusive = small, poorly fitted or top-dose-only effect, or another doubt; inactive = no such curve, though single readings can be large; an effect the other way counts as inactive or inconclusive.

Cc1ccc(C(=O)NC2=NCCS2)cc1	BAZ2B inh inconclusive (no result: HP1b binding inh, JMJD2A Tudor, VDR inhibitor, PLK1 PBD inh)
O=C1COc2ccc(S(=O)(=O)N3CCCC3)cc2N1	none
O=C(COC(=O)c1sc2ccccc2c1Cl)NC1CCCCC1	none
N/C(=N\OC(=O)Cc1ccccc1[N+](=O)[O-])c1ccccn1	JMJD2A Tudor inconclusive, BAZ2B inh 56.2µM, G9a block inconclusive
O=C(c1ccncc1)N(Cc1ccccc1)Cc1nc2ccccc2c(=O)[nH]1	none
CN(Cc1cccnc1)C(=O)CC1C(=O)NCCN1CC(c1ccccc1)c1ccccc1 (stereo not drawn)	none
O=C1/C(=C\c2ccc(-c3ccccc3[N+](=O)[O-])o2)C(c2ccccc2)=NN1c1ccccc1	HP1b binding inh 7.9µM, JMJD2A Tudor 5.6µM, PLK1 PBD inh 3.4µM, BAZ2B inh 6.3µM, G9a block 4µM
COc1ccc(NC(C)=O)cc1NC(C)C(=O)Nc1ccc(F)c(F)c1F (stereo not drawn)	G9a block 50.1µM
N/C(=N\OC(=O)c1cccc2ccccc12)c1ccccn1	none
S=C1NC2=C(CCCC2)C2(CCCCC2)N1	G9a block 7.08µM
COc1ccccc1C(=O)NNC(=S)NC(=O)c1sc2ccccc2c1Cl	PLK1 PBD inh inconclusive
CC(C)(C)OC(=O)CNC(=O)c1nc[nH]c1C(=O)N1CCNCC1	JMJD2A Tudor inconclusive, BAZ2B inh 79µM
Cc1ccccc1C(=O)NC(C(N)=O)P(=O)(OC(C)C)OC(C)C (stereo not drawn)	none
CCN(CC)CCNC(=O)c1ccc(NC(=O)c2cccc(S(=O)(=O)N3c4ccccc4CC3C)c2)cc1 (stereo not drawn)	none
Cc1ccc(S(=O)(=O)N2CCC(C(=O)Nc3ccc(N4CCOCC4)cc3)CC2)cc1C	G9a block 16µM
Cc1ccc(C(=O)/C=C/NNC(=O)c2ccccc2O)cc1	JMJD2A Tudor inconclusive, VDR inhibitor inconclusive, BAZ2B inh 50µM
N#Cc1ccc(CSc2nnc(Cc3cccs3)n2Cc2ccco2)cc1	JMJD2A Tudor inconclusive, VDR inhibitor inconclusive, BAZ2B inh 50µM, G9a block inconclusive
COC(=O)c1c(-c2cccs2)csc1NC(=O)c1cccc(Cl)c1	G9a block inconclusive (no result: PLK1 PBD inh)
Cc1ccc(S(=O)(=O)NC(C)C(=O)N2CCOCCOCCOCCOCC2)cc1 (stereo not drawn)	G9a block 40µM
Cn1c(SCC(=O)c2ccccc2)nnc1C1CC1	PLK1 PBD inh inconclusive, G9a block 40µM
COC(=O)c1cc(S(=O)(=O)N2CCN(c3cccc(C)c3)C(C)C2)cn1C (stereo not drawn)	none (no result: PLK1 PBD inh)
Cc1c(Cl)cccc1NC(=O)Cn1nc(C)c2sc3ccccc3c2c1=O	none (no result: PLK1 PBD inh)
CN1C(C(=O)c2ccccc2)=C(OC(=O)c2ccc(Br)cc2)c2ccccc2S1(=O)=O	G9a block inconclusive (no result: PLK1 PBD inh)
Cc1c(C)n(C)c2ccc(C(=O)NCCc3ccco3)cc12	HP1b binding inh inconclusive, JMJD2A Tudor inconclusive, BAZ2B inh 35µM (no result: G9a block)
CC[C@H](C)C(=O)O[C@H]1CCC=C2C=C[C@H](C)[C@H](CC[C@@H]3C[C@H](O)CC(=O)O3)C21 (stereo partly drawn)	none (no result: HP1b binding inh, JMJD2A Tudor, VDR inhibitor, PLK1 PBD inh, BAZ2B inh)
COc1cc(C(=O)c2cc3c(cc2C)OCO3)cc(OC)c1OC	none (no result: HP1b binding inh, JMJD2A Tudor, VDR inhibitor, BAZ2B inh, G9a block)
O=C(NCc1ccccc1Br)c1ccc2c(c1)OCCO2	none (no result: G9a block)
CN1CCN(S(=O)(=O)c2cccc(C(=O)Oc3cccc(C#N)c3)c2)CC1	G9a block inconclusive
COCCNc1nc(Nc2ccc(C#N)cc2)c2sccc2n1	none (no result: HP1b binding inh, JMJD2A Tudor, VDR inhibitor, BAZ2B inh, G9a block)
CCOC(=O)N1CCN(S(=O)(=O)c2ccc(C(=O)N(CCCN(C)C)c3nc4ccc(OC)cc4s3)cc2)CC1	G9a block inconclusive
CCOC(=O)Cc1csc(NC(=O)c2ccc(NC(C)=O)cc2)n1	JMJD2A Tudor 20µM, G9a block inconclusive
CCC(C)NC(=O)C(Sc1ccccc1)c1ccccc1 (stereo not drawn)	none (no result: G9a block)
Cc1ccc(C)c(N2CCN(c3ccc4cc(S(=O)(=O)N5CCCCC5)ccc4n3)CC2)c1	VDR inhibitor inconclusive, BAZ2B inh inconclusive, G9a block inconclusive
COc1ccc(CNc2nc(SCc3cc(=O)n4cc(Cl)ccc4n3)nc3ccccc23)cc1	none
CSCC[C@H](NC(=O)N1CCn2c1nc1ccccc12)C(=O)NCc1ccc(C)cc1	BAZ2B inh inconclusive, G9a block 31.6µM
O=C(CCCCCN1CCN(c2ccccc2-c2ccccc2)CC1)NC1CCCc2ccccc21 (stereo not drawn)	G9a block 13µM (no result: HP1b binding inh, JMJD2A Tudor, PLK1 PBD inh, BAZ2B inh)
Cc1ccc(NC(=O)CSc2nnc(-c3cc4occc4n3C)n2-c2ccccc2C)c(Cl)c1	G9a block inconclusive (no result: PLK1 PBD inh)
Cc1c(O)ccc(-c2n[nH]c(C(=O)O)c2-c2nc3ccccc3s2)c1O	BAZ2B inh inconclusive, G9a block 45µM
Cc1c(CNCCC2=CCCCC2)c(C(=O)O)c(C)n1Cc1ccccc1	G9a block 50µM
CCc1ccc2c(c1)C1(C(=O)N2)N2CCCC2C(C(=O)c2ccc3ccccc3c2)C12C(=O)Nc1ccccc12 (stereo not drawn)	BAZ2B inh inconclusive, G9a block 14µM
CC(OC(=O)C1CC(=O)N(Cc2ccco2)C1)C(=O)Nc1ccccc1[N+](=O)[O-] (stereo not drawn)	none
COc1cccc(NC(=O)C(CCSC)NC(=O)C2CCC(C)CC2)c1 (stereo not drawn)	G9a block inconclusive (no result: PLK1 PBD inh)
CCNC(=O)COn1c(SCC(=O)NCC)nc2ccccc2c1=O	G9a block inconclusive
CCOCC(=O)Nc1nc2ccc(OCC)cc2s1	none
COc1ccc(-c2nc3ccccc3s2)cc1NC(=O)c1ccc(F)cc1	none (no result: PLK1 PBD inh)
CN(C(=O)COC(=O)CSc1ccc([N+](=O)[O-])cc1)c1ccccc1	HP1b binding inh inconclusive, JMJD2A Tudor 79µM, VDR inhibitor 89µM, PLK1 PBD inh 13µM
COc1ccc(C(C(=O)NC(C)(C)C)N(C(=O)CNC(=O)c2cccs2)c2cccnc2)cc1OC (stereo not drawn)	none
COc1ccc(C(=O)NC(=S)N(C)C2CCCCC2)cc1	G9a block 79µM
Cc1nc([N+](=O)[O-])c(SCC(O)CCl)n1Cc1ccc(Cl)cc1 (stereo not drawn)	G9a block 28µM
O=C(CSc1ccccn1)Nc1ccc2c(c1)C(=O)c1ccccc1C2=O	JMJD2A Tudor 50µM, BAZ2B inh 50µM, G9a block inconclusive
COc1cccc(C(c2nnnn2CCc2ccccc2)N2CCN(c3ccccc3)CC2)c1OC (stereo not drawn)	PLK1 PBD inh 30µM, G9a block inconclusive
COc1ccc(NC(=O)CCc2c(C)nn(-c3ccc(N4CCOCC4)nn3)c2C)cc1Cl	none (no result: PLK1 PBD inh)
Clc1cccc(/C=N/Nc2ncnc3ccccc23)c1	JMJD2A Tudor inconclusive, BAZ2B inh 35µM (no result: G9a block)
CCCc1cc(=O)n2nc(N3CCC(C(=O)NCc4ccco4)CC3)sc2n1	JMJD2A Tudor 25.1µM, PLK1 PBD inh 23.8µM
S=C1NC2=C(CCC/C2=C\c2ccccc2)C(c2ccccc2)N1 (stereo not drawn)	JMJD2A Tudor inconclusive, VDR inhibitor 89µM, PLK1 PBD inh inconclusive, BAZ2B inh inconclusive, G9a block 8.9µM
CCOC(=O)c1ccc(N2C(=O)C3C(C2=O)C(C(=O)c2ccc(Cl)cc2)N2CCCC32)cc1 (stereo not drawn)	BAZ2B inh 50.1µM, G9a block inconclusive
